# The whole screen tested about 340,000 compounds, of which about 2,800 (0.82%) were called active. The sample holds actives, similar compounds and a random draw of the others, so the mix is not that of the screen.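 The calls were made as follows: active = B-score under library mean minus 4 SD, starting fluorescence ratio at most library mean plus 5 SD; inactive = the rest.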
# Target: Potassium channel subfamily K member 3 (Homo sapiens) (UniProt O14649)
# Test: human KCNK3 channel inhibitors, primary screen, CHO cells, FluxOR thallium flux, B-score (AID 602410);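 as to B-score: more negative B-score means stronger inhibition of thallium flux through KCNK3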
# Settings: FluxOR fluorescence, at 10 µM; hits give low values
# Potassium channel subfamily K member 3 (Homo sapiens), sequence (O14649 whole entry, looked up): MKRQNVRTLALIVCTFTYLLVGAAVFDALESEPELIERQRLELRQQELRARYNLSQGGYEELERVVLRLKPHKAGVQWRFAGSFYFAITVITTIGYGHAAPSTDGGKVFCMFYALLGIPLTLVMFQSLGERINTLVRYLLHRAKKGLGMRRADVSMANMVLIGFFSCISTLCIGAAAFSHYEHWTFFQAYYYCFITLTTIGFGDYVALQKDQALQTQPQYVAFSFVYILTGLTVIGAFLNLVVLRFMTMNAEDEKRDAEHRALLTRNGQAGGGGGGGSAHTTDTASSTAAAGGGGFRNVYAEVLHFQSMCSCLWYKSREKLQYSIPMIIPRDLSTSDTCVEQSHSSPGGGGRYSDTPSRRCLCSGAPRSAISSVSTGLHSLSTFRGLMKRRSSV
row,Compound,B-score
1,CSc1nsc(NC(=O)Nc2ccccc2)n1,inactive
2,Cc1cccc(N(Cc2ccccc2)C(=O)c2cc(S(=O)(=O)N3CCOCC3)ccc2F)c1,inactive
3,COc1ccc(S(=O)(=O)N(C)CC(=O)NCCCN2CCOCC2)cc1Cl,inactive
4,CC1=C[C@H]2Cc3cc(C)cc(C)c3S(=O)(=O)[C@@H]2C=C1,inactive
5,O=C(Nc1ccccc1)O/N=C1\CCCCC1c1ccc([N+](=O)[O-])cc1[N+](=O)[O-] (stereo not drawn),-9.88 (active)
6,CC(C)Oc1ccc(C2NC(=O)NC2=O)cc1 (stereo not drawn),inactive
7,N[C@@H](Cc1ccccc1)C(=O)N1CCC(C(=O)NCC(=O)Nc2ccc(F)cc2)CC1,inactive
8,Cc1nn(CC(=O)NCc2ccccn2)c(C)c1[N+](=O)[O-],inactive
9,COC(=O)[C@@H]1CC(O)CN1C(=O)C12CC3CC(CC(C3)C1)C2 (stereo partly drawn),inactive
10,CN(Cc1ccccc1)C(=O)c1ccc(COc2ccccc2)cc1,inactive
11,COC(=O)c1ccc(-n2cnc3ccccc32)nc1,inactive
12,C/C(=N/NC(=O)c1ccc(Br)o1)c1ccc(C)o1,inactive
13,Cc1cc(C)cc(OCC(=O)O/N=C(\N)Cc2ccc([N+](=O)[O-])cc2)c1,inactive
14,COc1cc(CNCc2ccc(OC)c3ccccc23)cc(OC)c1OC,inactive
15,O=C1c2ccccc2C2=Nc3ccccc3SC(c3ccccc3F)C12 (stereo not drawn),-12.4 (active)
16,Cc1nc(N2CCC(C)CC2)c2c(C)c(C(=O)Nc3cc(F)ccc3C)sc2n1,inactive
17,COc1ccccc1OCC(=O)Nc1ccccc1C(=O)NC1CC1,inactive
18,CCOc1ccc(C(CC(=O)O)NC(=O)C23CC4CC(CC(C4)C2)C3)cc1OC (stereo not drawn),inactive
19,Cc1cc(=O)oc2c(C)c(OC(C)C(=O)NC3CCN(Cc4ccccc4)CC3)ccc12 (stereo not drawn),inactive
20,FC(F)(F)c1cc(-c2ccco2)nc(NCc2ccc(Cl)cc2)n1,-8.85 (active)
21,CSc1cccc(NC(=O)C2CCCN2S(=O)(=O)c2ccc3c(c2)CCC(=O)N3)c1 (stereo not drawn),inactive
22,CCN(CC)C(=O)CN(c1cccc(OC)c1)S(=O)(=O)c1ccc(C)cc1,inactive
23,CCOC(=O)N1CCN(C(=O)c2ccc3c(c2)N(Cc2ccc(C)cc2)CCS3)CC1,inactive

row,Compound,B-score
1,CCN1CCN(CCNC(=O)c2ccc(/C=C3/Sc4ccccc4N(Cc4cccc(C)c4)C3=O)cc2)CC1,-11.5 (active)
2,COc1ccc(-c2c(NC(=O)c3ccco3)oc3ccc(Cl)cc3c2=O)cc1,inactive
3,CCOc1ccc(OCC)c(NC(=O)C2CCN(S(=O)(=O)c3c(C)noc3C)CC2)c1,inactive
4,CN(C)CCCN1C(=O)CSC1c1ccc([N+](=O)[O-])cc1 (stereo not drawn),inactive
5,CCc1ccccc1NC(=O)NCCN1CCCCC1,inactive
6,CCCNC(=O)CSc1nc(Cc2ccccc2)nc2ccccc12,inactive
7,Cc1cc(Br)ccc1NC(=O)c1cnc(N2CCN(c3ccccn3)CC2)c2ccccc12,inactive
8,Cc1cccc(N(Cc2ccccc2)C(=O)c2ccccc2F)c1,-9.35 (active)
9,C=C(C)c1cccc(C(C)(C)NC(=O)N2CCN(c3ncccn3)CC2)c1,inactive
10,O=C(CNS(=O)(=O)c1ccccc1)NCC(=O)OCc1ccccc1F,inactive
11,COc1ccc(Cl)cc1C=CC=Nc1ccc(S(N)(=O)=O)cc1,inactive
12,[O-][n+]1ccc(OCc2ccccc2)cc1,-9.05 (active)
13,O=S(=O)(Cc1noc(-c2ccc(OC(F)(F)F)cc2)n1)c1ccc(F)cc1,inactive
14,CCCC(C)c1nnc(NC(=O)C2CC(=O)N(c3ccc(OCC)cc3)C2)s1 (stereo not drawn),inactive
15,CC(=O)Nc1cccc(OCC(=O)/C=C2\N(C)c3ccccc3C2(C)C)c1,-8.91 (active)
16,O=C(NCCc1ccccc1)c1cccc(NC(=O)c2ccccc2)c1,inactive
17,O=C(COc1ccc2c(C(F)(F)F)cc(=O)oc2c1)Nc1ccc2c(c1)OCCO2,inactive
18,CCC(C)(C)NC(=O)c1cc([N+](=O)[O-])ccc1N1CCCCC1,inactive
19,O=C(CC1NCCNC1=O)Nc1cc(Cl)cc(Cl)c1 (stereo not drawn),inactive
20,COc1cc(NC(=O)COC(=O)c2cnc(C)cn2)c(C)cc1[N+](=O)[O-],inactive
21,Cc1cccc(C(=O)NC(=S)N2CCN(c3ccc([N+](=O)[O-])cc3)CC2)c1,inactive
22,Cc1cccc(C(=O)Nc2ccccc2N2CCN(c3ccc(F)cc3)CC2)c1,-12.2 (active)
23,COc1cccc(-c2nn(C)c3sc(C(=O)N4CCN(c5ccccc5)CC4)cc23)c1,inactive

row,Compound,B-score
1,CC1(C)CC(=O)C/C(=N\NC(=O)c2cccs2)C1,inactive
2,C=C1CCC(N(O)c2cc(C)on2)C(=C)CCC2C1CC2(C)C (stereo not drawn),inactive
3,O=C(NCCc1ccccc1)c1ccc2c(c1)N(Cc1ccccc1)CCS2,-11.6 (active)
4,O=C(Nc1ccccc1-c1ccccc1)c1cccs1,inactive
5,CCOc1ccccc1Oc1cn[nH]c1-c1ccc(OC)cc1O,-8.87 (active)
6,COc1ccccc1-n1c(=S)[nH]c2c(sc(=S)n2-c2ccc(C)cc2C)c1=O,inactive
7,O=C(NC1CC1)C1CCCN(C(=O)NC2CCCCC2)C1 (stereo not drawn),inactive
8,Cc1ccc(C(=O)Nc2ccc3c(c2)OCCO3)cc1S(=O)(=O)N1CCOCC1,inactive
9,O=C1C(Cl)=C(Oc2ccccc2)C(=O)c2ccccc21,inactive
10,O=C(Nc1ccccc1C(=O)N1CCCCC1)c1ccco1,inactive
11,O=C(OCCOCn1cc(Br)c(=O)[nH]c1=O)c1ccccc1,inactive
12,Cn1c(SCC(=O)N2CCCC2)nnc1-c1cccs1,inactive
13,CCc1ccc(C(CNc2nc(C(F)(F)F)nc3ccccc23)N(C)C)cc1 (stereo not drawn),inactive
14,C=CCSc1nc(Cc2ccc(Cl)cc2)nc2ccccc12,inactive
15,O=C(CCl)Nc1ccc(Sc2ccc(NC(=O)CCl)cc2)cc1,inactive
16,COc1cccc(NC(=O)CN(C)C(=O)/C=C/c2cn(-c3ccccc3)nc2-c2cccs2)c1,-10.7 (active)
17,COc1ccc(CNc2ncnc3ccccc23)cc1,inactive
18,CCCCn1c(N)c(N(CCOC)C(=O)c2cccc(S(=O)(=O)N(C)c3ccccc3)c2)c(=O)[nH]c1=O,inactive
19,CCCOc1ccc2c3c(c(=O)oc2c1OCCC)CCC3,-11.4 (active)
20,O=C(N/N=C/c1cccc(OCc2ccccc2)c1)c1ccc(Br)o1,-9.25 (active)
21,O=C(CC1CCCCC1)Nc1c2c(nn1-c1ccc(F)cc1)CS(=O)(=O)C2,inactive
22,O=C1CCCN2N=C(SCC(=O)Nc3ccc(Br)cc3)SC2=N1,inactive

# Source: PubChem BioAssay AID602410 (Johns Hopkins Ion Channel Center, 2012)
